Experimental data from PubChem BioAssay (NCI).
This is part of a sample that, as a whole, favours compounds with a hit. Of some 83,000 tested, about 20% had one in any assay.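 Each cell line was grown in a 96-well plate and treated with one concentration of compound for 48 hours. Values below 10 were considered active.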 Active and inactive are the calls of the source.

How the values were obtained:
Assay in all cases: NCI-60 one-dose screen, 48 h (100 = growth as untreated, 0 = no growth, -100 = all killed)
[1] = tested on: DU-145 prostate; conditions: 10 µM unless noted
[2] = tested on: K-562 leukemia; conditions: 10 µM unless noted
[3] = tested on: MALME-3M melanoma; conditions: 10 µM unless noted
[4] = tested on: MDA-MB-231 breast; conditions: 10 µM unless noted
[5] = tested on: RXF 393 renal; conditions: 10 µM unless noted
[6] = tested on: SF-268 CNS; conditions: 10 µM unless noted
[7] = tested on: SF-295 CNS; conditions: 10 µM unless noted
[8] = tested on: SF-539 CNS; conditions: 10 µM unless noted
[9] = tested on: UACC-257 melanoma; conditions: 10 µM
[10] = tested on: M14 melanoma; conditions: 10 µM unless noted
[11] = tested on: HCT-15 colon; conditions: 10 µM unless noted
[12] = tested on: HT29 colon; conditions: 10 µM unless noted
[13] = tested on: SNB-75 CNS; conditions: 10 µM unless noted
[14] = tested on: SNB-19 CNS; conditions: 10 µM unless noted
[15] = tested on: U251 CNS; conditions: 10 µM unless noted
[16] = tested on: PC-3 prostate; conditions: 10 µM unless noted
[17] = tested on: SK-MEL-5 melanoma; conditions: 10 µM unless noted
[18] = tested on: UACC-62 melanoma; conditions: 10 µM unless noted
[19] = tested on: LOX IMVI melanoma; conditions: 10 µM unless noted
[20] = tested on: SK-MEL-28 melanoma; conditions: 10 µM unless noted

Measured: growth

COc1ccc(-c2ccnc3c(C#N)c(Nc4ccccc4)nn23)cc1OC
inactive: [1] 93.9% | [2] 93.6% | [3] 110% | [4] 64.2% | [5] 15.8% | [6] 86.4% | [7] 93.2% | [8] 78.8% | [9] 104% | [10] 117% | [11] 88.8% | [12] 90% | [13] 51.4% | [14] 95.1% | [15] 87.7% | [16] 89.2% | [17] 74.2% | [18] 85.3% | [19] 90.9% | [20] 90.7%

O=c1[nH]c(CCl)nc2c1cnn2-c1ccccc1
active: [19] -38.5%
inactive: [1] 98.6% | [2] 87.5% | [3] 110% | [4] 101% | [5] 94.1% | [6] 99.9% | [7] 110% | [8] 97.1% | [9] 96.2% | [10] 95.7% | [11] 99.9% | [12] 115% | [13] 93.6% | [14] 96.4% | [15] 103% | [16] 105% | [17] 99% | [18] 96.2% | [20] 107%

O=C(Nc1cccc(-c2nc(-c3ccc(NC(=O)c4cccs4)cc3Cl)no2)c1)Nc1ccc(NC(=O)C2CC2)c(C(F)(F)F)c1
active: [1] -13.4% | [2] -11.1% | [3] -80.6% | [4] -58.2% | [5] -83.7% | [6] -33.8% | [7] -63.1% | [8] -85.4% | [9] -32.2% | [10] -41.1% | [11] 0.554% | [12] -11.2% | [13] -66.4% | [14] -17.7% | [15] -49.7% | [16] -56.3% | [17] -90.7% | [18] -73.8% | [19] -87.1% | [20] -83.3%

CCOC(=O)c1c(Nc2ccccc2)nn2c(-c3ccc(Br)cc3)ccnc12
active: [5] -12.3%
inactive: [1] 77.8% | [2] 78.9% | [3] 75% | [4] 70.4% | [6] 68.7% | [7] 77.2% | [8] 63.8% | [9] 103% | [10] 88.6% | [11] 66.4% | [12] 76.7% | [13] 65.2% | [14] 56.8% | [15] 66.3% | [16] 80.9% | [17] 81.2% | [18] 79.3% | [19] 56.4% | [20] 78.3%

CC(C)(C)CC(C)(C)n1nnnc1C(Nc1ccccc1)c1cc2cccc3ccc4cccc1c4c32 (stereo not given)
inactive: [1] 96.9% | [2] 72.6% | [3] 87.4% | [4] 75.1% | [5] 79.5% | [6] 82.4% | [7] 86.5% | [8] 95.7% | [9] 95.5% | [10] 90.2% | [11] 78.5% | [12] 70.7% | [13] 99.9% | [14] 95.1% | [15] 88.7% | [16] 50.4% | [17] 89.6% | [18] 67.4% | [19] 85.1% | [20] 90%

Oc1ccccc1/C=N/Nc1nc(N/N=C/c2ccccc2O)nc(N2CCOCC2)n1
inactive: [1] 35.5% | [2] 25.4% | [3] 52.6% | [4] 36.3% | [6] 72.3% | [7] 19.6% | [8] 51.8% | [9] 53.3% | [10] 37.6% | [12] 34.2% | [14] 41.7% | [15] 22% | [16] 24.1% | [17] 65.8% | [18] 88.8% | [20] 28%
active: [5] -0.648% | [11] 3.87% | [13] -4.09% | [19] 4.04%

N/C(=N\OC(=O)CSc1nc2ccccc2s1)c1ccc2ccccc2c1
inactive: [1] 103% | [2] 102% | [3] 105% | [4] 89.5% | [5] 119% | [6] 98.2% | [7] 103% | [8] 95.2% | [9] 105% | [10] 98.6% | [11] 101% | [12] 103% | [13] 86.7% | [14] 99.9% | [15] 96.4% | [16] 93.6% | [17] 101% | [18] 91.4% | [19] 99.8% | [20] 106%

COc1cc2oc(-c3cccc(NC(=O)c4cc(NC(=O)[C@H](C)N)ccc4Cl)c3)cc(=O)c2c(OC)c1OC
inactive: [1] 95.2% | [2] 78.8% | [3] 111% | [4] 82.4% | [5] 84.8% | [6] 92.2% | [7] 92.3% | [8] 91.1% | [9] 129% | [10] 115% | [11] 79.8% | [12] 115% | [13] 96.1% | [14] 88.8% | [15] 95.3% | [16] 81.2% | [17] 86% | [18] 89.3% | [19] 80.9% | [20] 106%

O=C1c2cc(Br)ccc2-n2c1nc1cc(Br)ccc1c2=O
inactive: [1] 74.1% | [2] 73.9% | [3] 44.1% | [4] 75.5% | [5] 97.6% | [6] 78% | [7] 87% | [8] 92.4% | [9] 43.1% | [10] 72.2% | [11] 64.8% | [12] 74.3% | [13] 68.3% | [14] 84.6% | [15] 91.9% | [16] 60.9% | [17] 60.6% | [18] 85.7% | [19] 63.9% | [20] 88.9%

O=S(=O)(Nc1ccc2c(c1)OC(F)(F)O2)c1ccc(-c2cnc(C3CC3)o2)cc1
inactive: [1] 68.6% | [3] 50.2% | [4] 48.1% | [5] 49.5% | [6] 60.6% | [7] 22.6% | [8] 37.8% | [9] 58.9% | [10] 25.4% | [11] 26.2% | [12] 17.2% | [13] 19% | [14] 47% | [15] 32.6% | [16] 45.3% | [17] 38% | [18] 29.4% | [19] 37.7% | [20] 58.3%
active: [2] 9.69%

O=C1[C@@H]2Cc3c([nH]c4ccccc34)[C@H](c3c(Cl)cccc3Cl)N2C(=O)CN1C1CCN(Cc2ccccc2)CC1
inactive: [1] 31.6% | [3] 44.9% | [4] 55.4% | [5] 55.9% | [6] 52.5% | [8] 70.3% | [9] 46.4% | [10] 23.3% | [13] 62% | [14] 61.8% | [15] 38.9% | [16] 41.8% | [17] 45.2% | [18] 90.2% | [20] 14.6%
active: [2] -8.4% | [7] -79.4% | [11] -25.7% | [12] 2.12% | [19] -80%

COc1ccc(NC(=O)[C@H](C)N)cc1C(=O)Nc1cccc(-c2cc(=O)c3c(OC)c(OC)c(OC)cc3o2)c1
inactive: [1] 60.8% | [2] 52.6% | [3] 86.5% | [4] 62.3% | [5] 71.9% | [6] 66.6% | [7] 64.6% | [8] 71.9% | [9] 109% | [10] 104% | [11] 49.6% | [12] 69.8% | [13] 84.5% | [14] 65.8% | [15] 56.3% | [16] 71.6% | [17] 57.9% | [18] 63.5% | [19] 49.8% | [20] 88.2%

CCOP(=O)(OCC)OC[C@]12CCC(C)(C)C[C@H]1C1=CC[C@@H]3[C@@]4(C)C/C(=C\c5cccnc5)[C@H](OP(=O)(OCC)OCC)C(C)(C)[C@@H]4CC[C@@]3(C)[C@]1(C)CC2
inactive: [1] 30.7% | [3] 19.5% | [4] 44.8% | [5] 58% | [6] 46.1% | [7] 26.7% | [8] 37% | [9] 23.7% | [10] 34.6% | [11] 14.4% | [12] 12% | [13] 80.2% | [14] 40% | [15] 14.7% | [16] 15.6% | [18] 25.5% | [19] 22% | [20] 34.5%
active: [2] 9.94% | [17] -61.3%

CCOC(=O)c1c(NCC(=O)Nc2cccc(Cl)c2)sc2c1CCCC2
inactive: [1] 93.8% | [2] 66% | [3] 82.8% | [4] 86.5% | [5] 87.3% | [6] 84.8% | [7] 80.1% | [8] 92.5% | [9] 99.1% | [10] 83.2% | [11] 66.4% | [12] 101% | [13] 59.5% | [14] 82.7% | [15] 63.6% | [16] 73.6% | [17] 84.5% | [18] 61.9% | [19] 35.3% | [20] 89.5%
